Measured values from PubChem BioAssay (NCI).
“And” between values parts separate entries of the source, which are not always exact repeats. Identical values can stand only once. Compounds without any hit were thinned out: in the full panel of roughly 83,000, 20% have a hit.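 48-hour exposure, single concentration, 96-well plates; percent growth endpoint where 0 means no net growth. Active: below 10.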 The source made the active and inactive calls.

Each molecule was assayed on LOX IMVI melanoma (assay: NCI-60 one-dose screen, 48 h (100 = growth as untreated, 0 = no growth, -100 = all killed)). Settings: 10 µM unless noted.
For CC(=O)OC(C)C(=O)NCC(C)O (stereo not drawn), the growth was 101% (inactive). With Nc1cc(N)c(N)cc1N the growth was -93.8% (active). c1ccc(CNCCNCc2ccccc2)cc1 was tested, and the growth was 110% (inactive). In the case of CC(=O)NCC(=O)c1ccc([N+](=O)[O-])cc1, the growth is reported as 95% (inactive). O=C(O)CCCl was tested, and the growth was 104% (inactive). With Oc1ccc(Cc2ccccc2Cl)c(O)c1 the growth was 86.3% (inactive). With COc1ccc(Nc2ccc3ccccc3c2)cc1 the growth was 74.2% (inactive). Cc1cc(-c2ccc(N=Nc3ccc4c(S(=O)(=O)O)cc(S(=O)(=O)O)c(N)c4c3O)c(C)c2)ccc1N=Nc1ccc2c(S(=O)(=O)O)cc(S(=O)(=O)O)c(N)c2c1O was tested, and the growth was 96.9% (inactive). With CCCCCCCCCCCCCCCc1ccc(N)c(OC2OC(CO)C(O)C(O)C2O)c1 (stereo not drawn) the growth was 86.3% (inactive). For CC1=C/C(O)CC(=O)Cc2nc(co2)C(=O)N2CCC=C2C(=O)OC(C(C)C)C(C)/C=C\C(=O)NC/C=C\1 (stereo not drawn), the growth was 59.6% (inactive). In the case of Cl, the growth is reported as 97% (inactive). CCCCOC(=O)/C=C\C(=O)NC(N)=O was tested, and the growth was 79.1% (inactive). With Cn1cnc([N+](=O)[O-])c1Sc1ncn[nH]1 the growth was 93.1% (inactive). CCCCCCCCCCCCCCCCC(C(=O)O)C(O)(CC(=O)O)C(=O)O (stereo not drawn) was tested, and the growth was 106% (inactive) and 0.982% (active). For CCc1cc(C)cc(O)c1, the growth was 105% (inactive). In the case of c1ccc2c(c1)OC1OC2Oc2ccccc21, the growth is reported as 91.1% (inactive). For CC(C)NC(=O)N/C=C(\C#N)C(N)=O, the growth was 97.2% (inactive). With O=[N+]([O-])c1cccc(SSc2cccc([N+](=O)[O-])c2)c1 the growth was 100% (inactive). CC(C)C(C)(C)c1ccc(O)cc1 was tested, and the growth was 98.4% (inactive). With ClCCOCCOc1ccc(C2CCCCC2)cc1 the growth was 107% (inactive). In the case of Cc1cc2ccccc2cn1, the growth is reported as 102% (inactive) and 99.7% (inactive). For N#CC(C#N)N=Nc1ccc(Cl)cc1, the growth was 53.5% (inactive). O=CN1CCCCC1 was tested, and the growth was 96.6% (inactive). In the case of C/C(=C\c1ccccc1)c1ccccn1, the growth is reported as 112% (inactive). In the case of OC1COC(OCc2ccccc2)C(O)C1O (stereo not drawn), the growth is reported as 94% (inactive). For OCC1OC(O)C(O)C(O)C1O (stereo not drawn), the growth was 100% (inactive). In the case of COc1ccc(C(=O)CC(c2ccccc2)C(C#N)c2ccccc2)cc1 (stereo not drawn), the growth is reported as 85.2% (inactive). In the case of NC1CCC(C(=O)O)CC1 (stereo not drawn), the growth is reported as 107% (inactive) and 96.2% (inactive). With Nc1ccc2c(O)cc(S(=O)(=O)O)cc2c1 the growth was 92.8% (inactive). For CN1CNC(=O)NC1, the growth was 99.6% (inactive) and 95.4% (inactive). In the case of COc1ccc(N/C=C/C2=[N+](C)c3ccccc3C2(C)C)c(OC)c1, the growth is reported as 96% (inactive). For N#CC(C#N)N=Nc1cc(Cl)ccc1Cl, the growth was 109% (inactive). In the case of Nc1nc(N)c2[nH]cnc2n1, the growth is reported as 83% (inactive). In the case of Cc1cc(-c2cc(C)c(O)c(C)c2)cc(C)c1O, the growth is reported as 76.8% (inactive). Fc1ccc([I+]c2ccc(F)cc2)cc1 was tested, and the growth was 47.9% (inactive). With COc1cc(C(O)C2C(=O)OCC2C2(c3ccc4c(c3)OCO4)SCCCS2)cc(OC)c1OC (stereo not drawn) the growth was 92.1% (inactive). For OCCN1CCCCCCC1, the growth was 103% (inactive).

Each molecule was assayed on SK-MEL-28 melanoma in the same assay as above. Settings: 10 µM unless noted.
With CC(=O)OC(C)C(=O)NCC(C)O (stereo not drawn) the growth was 105% (inactive). In the case of Nc1cc(N)c(N)cc1N, the growth is reported as 78.7% (inactive). For c1ccc(CNCCNCc2ccccc2)cc1, the growth was 108% (inactive). With CC(=O)NCC(=O)c1ccc([N+](=O)[O-])cc1 the growth was 105% (inactive). For O=C(O)CCCl, the growth was 105% (inactive). With Oc1ccc(Cc2ccccc2Cl)c(O)c1 the growth was 110% (inactive). For COc1ccc(Nc2ccc3ccccc3c2)cc1, the growth was 89.8% (inactive). Cc1cc(-c2ccc(N=Nc3ccc4c(S(=O)(=O)O)cc(S(=O)(=O)O)c(N)c4c3O)c(C)c2)ccc1N=Nc1ccc2c(S(=O)(=O)O)cc(S(=O)(=O)O)c(N)c2c1O was tested, and the growth was 120% (inactive). With CCCCCCCCCCCCCCCc1ccc(N)c(OC2OC(CO)C(O)C(O)C2O)c1 (stereo not drawn) the growth was 112% (inactive). With CC1=C/C(O)CC(=O)Cc2nc(co2)C(=O)N2CCC=C2C(=O)OC(C(C)C)C(C)/C=C\C(=O)NC/C=C\1 (stereo not drawn) the growth was 32.6% (inactive). For Cl, the growth was 136% (inactive). In the case of CCCCOC(=O)/C=C\C(=O)NC(N)=O, the growth is reported as 97.6% (inactive). For Cn1cnc([N+](=O)[O-])c1Sc1ncn[nH]1, the growth was 104% (inactive). In the case of CCCCCCCCCCCCCCCCC(C(=O)O)C(O)(CC(=O)O)C(=O)O (stereo not drawn), the growth is reported as 108% (inactive). In the case of CCc1cc(C)cc(O)c1, the growth is reported as 111% (inactive). In the case of c1ccc2c(c1)OC1OC2Oc2ccccc21, the growth is reported as 103% (inactive). CC(C)NC(=O)N/C=C(\C#N)C(N)=O was tested, and the growth was 100% (inactive). In the case of O=[N+]([O-])c1cccc(SSc2cccc([N+](=O)[O-])c2)c1, the growth is reported as 110% (inactive). CC(C)C(C)(C)c1ccc(O)cc1 was tested, and the growth was 105% (inactive). In the case of ClCCOCCOc1ccc(C2CCCCC2)cc1, the growth is reported as 102% (inactive). With Cc1cc2ccccc2cn1 the growth was 109% (inactive) and 200% (inactive). In the case of N#CC(C#N)N=Nc1ccc(Cl)cc1, the growth is reported as 42.2% (inactive). For O=CN1CCCCC1, the growth was 110% (inactive). For C/C(=C\c1ccccc1)c1ccccn1, the growth was 107% (inactive). For OC1COC(OCc2ccccc2)C(O)C1O (stereo not drawn), the growth was 104% (inactive). COc1ccc(C(=O)CC(c2ccccc2)C(C#N)c2ccccc2)cc1 (stereo not drawn) was tested, and the growth was 97% (inactive). In the case of NC1CCC(C(=O)O)CC1 (stereo not drawn), the growth is reported as 103% (inactive) and 107% (inactive). With Nc1ccc2c(O)cc(S(=O)(=O)O)cc2c1 the growth was 101% (inactive) and 114% (inactive). CN1CNC(=O)NC1 was tested, and the growth was 113% (inactive) and 118% (inactive). In the case of COc1ccc(N/C=C/C2=[N+](C)c3ccccc3C2(C)C)c(OC)c1, the growth is reported as 113% (inactive). N#CC(C#N)N=Nc1cc(Cl)ccc1Cl was tested, and the growth was 109% (inactive). Nc1nc(N)c2[nH]cnc2n1 was tested, and the growth was 99.9% (inactive). Cc1cc(-c2cc(C)c(O)c(C)c2)cc(C)c1O was tested, and the growth was 88% (inactive). For Fc1ccc([I+]c2ccc(F)cc2)cc1, the growth was 95.8% (inactive). In the case of COc1cc(C(O)C2C(=O)OCC2C2(c3ccc4c(c3)OCO4)SCCCS2)cc(OC)c1OC (stereo not drawn), the growth is reported as 108% (inactive). For OCCN1CCCCCCC1, the growth was 104% (inactive).
